The text below walks through data of PubChem BioAssay (NCI).

Test [1] in a line: NCI Yeast Anticancer Drug Screen. Data for the rad50 strain (AID 155).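 Also: 0% = growth of vehicle-only cultures of the same strain.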 To be noted: S. cerevisiae rad50 strain growth inhibition; at 50.0 µM; stronger effect = higher value. The method in brief:
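Cells are treated with compound, grown, and their growth is then scored against vehicle-only cultures of the same repair-deficient yeast strain.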

The nature of test [2]: NCI Yeast Anticancer Drug Screen. Data for the mec2-1 strain (AID 157). To be noted: S. cerevisiae mec2-1 strain, at 50.0 µM, stronger effect = higher value. The method, boiled down: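 Cells of the genetically defined mec2-1 yeast strain are incubated with test compound. Inhibition of growth is calculated against vehicle-treated controls.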
A short description of test [3]: NCI Yeast Anticancer Drug Screen. Data for the sgs1 mgt1 strain (AID 161).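 Also: 0% = growth of cultures given vehicle only.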 To be noted: S. cerevisiae sgs1 mgt1 strain, at 50.0 µM, stronger effect = higher value. The method, boiled down: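 Test agents were incubated with a DNA-repair-mutant yeast strain. Growth was then read and compared against vehicle-treated controls.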
The nature of test [4]: NCI Yeast Anticancer Drug Screen. Data for the cln2 rad14 strain (AID 165).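 Also: 0% = growth equal to vehicle treated cultures.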 To be noted: S. cerevisiae cln2 rad14 strain, at 50.0 µM, stronger effect = higher value. The method in brief: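 The screen exposed genetically defined yeast (cln2 rad14) to test compounds and scored growth inhibition relative to vehicle-treated controls.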
Test [5] can be described thus: NCI Yeast Anticancer Drug Screen. Data for the bub3 strain (AID 167). To be noted: S. cerevisiae bub3 mutant strain, at 50.0 µM, stronger effect = higher value. The method in brief: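 Part of a panel of yeast mutants defective in DNA damage repair or cell cycle regulation. Each strain is grown with compound, and inhibition is calculated relative to solvent-treated cultures.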

A short description of test [6]: NCI Yeast Anticancer Drug Screen. Data for the mlh1 rad18 strain (AID 175). To be noted: S. cerevisiae mlh1 rad18 strain growth inhibition; at 50.0 µM; stronger effect = higher value. The method in brief:
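Compound-treated yeast growth, normalised to vehicle controls. Strain bears defined DNA repair mutations.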

“And” between values parts separate entries of the source, which are not always exact repeats. Equal values may be shown once. Compounds without any hit were thinned out: in the full panel of roughly 79,000, 15% have a hit. A structure can be active in one record and inactive in another. The source made the active and inactive calls. Rule as the data show it: active = growth inhibition above about 70%; inactive = the rest.

For the molecule `O=C(O)CC(c1ccccc1)c1ccccc1`, the growth inhibition was -47.2% (inactive) and 9.6% (inactive) in test [1]; -39% (inactive) and -5.4% (inactive) in test [2]; -2.95% (inactive) and 2.15% (inactive) in test [3]; 3.35% (inactive) and -3.55% (inactive) in test [4]; -30.6% (inactive) and -21.7% (inactive) in test [5]; -28.1% (inactive) and -0.95% (inactive) in test [6].

For the molecule `O=C(NNC(=S)NC1OC(CO)C(O)C(O)C1O)c1cccc(C(=O)NNC(=S)NC2OC(CO)C(O)C(O)C2O)n1` (stereo unspecified), the growth inhibition is 1.45% (inactive) in test [1]; 19.9% (inactive) and -22.6% (inactive) in test [2]; 31.4% (inactive) and 25.2% (inactive) in test [3]; 21.4% (inactive) and 7.8% (inactive) in test [4]; 17.1% (inactive) and 8.4% (inactive) in test [5]; 27.4% (inactive) and 14.9% (inactive) in test [6].

Take `COc1ccc(NS(=O)(=O)c2ccccc2)cc1`: the growth inhibition in test [1] is -3.55% (inactive) and -19.6% (inactive); in test [2], -2.7% (inactive) and -17.2% (inactive); in test [3], -3.2% (inactive) and -6.95% (inactive); in test [4], -20.7% (inactive) and -48.8% (inactive); in test [5], 1.55% (inactive) and 8.9% (inactive); in test [6], -6.3% (inactive) and -9.8% (inactive).

In the case of `COC(=O)c1cccc2c[n+]3c(cc12)-c1[nH]c2cc(OC)ccc2c1CC3`, the growth inhibition was 4.55% (inactive) and 53% (inactive) in test [1]; -16.9% (inactive) and 8.8% (inactive) in test [2]; -0.05% (inactive) and 21.1% (inactive) in test [3]; -8.05% (inactive) and -7.6% (inactive) in test [4]; 4.6% (inactive) and 13.1% (inactive) in test [5]; 14.6% (inactive) and 13.7% (inactive) in test [6].

In the case of `Cc1ccc(N=Nc2c(O)ccc3cc(S(=O)(=O)O)ccc23)cc1`, the growth inhibition is 50.9% (inactive) and 4.8% (inactive) in test [1]; -15.5% (inactive) and -2.8% (inactive) in test [2]; 9.8% (inactive) and 5.85% (inactive) in test [3]; -6.85% (inactive) and -6.7% (inactive) in test [4]; -32.6% (inactive) and 8.05% (inactive) in test [5]; 22.8% (inactive) and 9.35% (inactive) in test [6].

As for `CC(C)(C)OC(=O)C1CCON1C1OC(C(O)CO)C2OC(C)(C)OC21` (stereo unspecified), the growth inhibition in test [1] is -3.45% (inactive) and 48.1% (inactive); in test [2], 7.85% (inactive) and 43% (inactive); in test [3], 2.4% (inactive) and 57.9% (inactive); in test [4], -8.25% (inactive) and 19% (inactive); in test [5] it was 13.2% (inactive) and 38.5% (inactive); in test [6], 10.8% (inactive) and 59.4% (inactive).

Take `C=CCC1=C(C)C(OC(=O)C=C(C)C)CC1=O` (stereo unspecified): the growth inhibition in test [1] was 19.8% (inactive) and -4.3% (inactive); in test [2], -4% (inactive) and -13.8% (inactive); in test [3], -6.15% (inactive) and -6% (inactive); in test [4], 0.25% (inactive) and -26.2% (inactive); in test [5] it was 3.6% (inactive) and -13.3% (inactive); in test [6] it was -22% (inactive) and -37% (inactive).

For the molecule `CCC(=O)Oc1cc(C)ccc1C(C)(C)C`, the growth inhibition in test [1] was 1.4% (inactive) and -18.1% (inactive); in test [2], 0.8% (inactive) and -19.4% (inactive); in test [3], 1.45% (inactive) and -12% (inactive); in test [4] it was -3.7% (inactive) and -1.5% (inactive); in test [5] it was -0.3% (inactive) and -13.2% (inactive); in test [6], -3.6% (inactive) and -5.85% (inactive).

Consider `CC(=O)NC(Cc1ccccc1)C(=O)O` (stereo unspecified), for which the growth inhibition in test [1] is 11.1% (inactive) and -7.55% (inactive); in test [2], -3% (inactive) and -7.6% (inactive); in test [3] it was 15.7% (inactive) and 4.25% (inactive); in test [4], 6.3% (inactive) and -52.9% (inactive); in test [5], 6.25% (inactive) and -14.1% (inactive); in test [6], -18.3% (inactive) and -27.1% (inactive).

With `Cc1cc(=O)cc(C)o1`, the growth inhibition in test [1] was -11.2% (inactive) and 18.4% (inactive); in test [2] it was -12.8% (inactive) and 5.6% (inactive); in test [3], -10.2% (inactive) and -20.6% (inactive); in test [4], -2.45% (inactive) and -47.6% (inactive); in test [5], 2.35% (inactive) and -5.85% (inactive); in test [6], -8.55% (inactive) and 0.05% (inactive).

As to `CC(=O)c1c(-c2cccc3ccccc23)c(C#N)c(=S)n(C2OC(CO)C(O)C(O)C2O)c1-c1ccccc1` (stereo unspecified), the growth inhibition in test [1] is 21.2% (inactive) and 31.6% (inactive); in test [2] it was 17.9% (inactive) and -8.45% (inactive); in test [3], 42.1% (inactive) and 34.2% (inactive); in test [4] it was 25.7% (inactive) and 23.8% (inactive); in test [5], 34.9% (inactive) and 12.3% (inactive); in test [6] it was 21.6% (inactive) and 24.7% (inactive).

With `ClCC(CCl)(CCl)CCl`, the growth inhibition in test [1] was 24.6% (inactive) and 1.15% (inactive); in test [2], 6.95% (inactive) and -12.9% (inactive); in test [3] it was 13.4% (inactive) and 7.95% (inactive); in test [4], 6% (inactive) and 20.1% (inactive); in test [5], 12.3% (inactive) and -0.2% (inactive); in test [6], 5.85% (inactive) and 1.45% (inactive).

On to `O=C(O)c1cccc(S(=O)(=O)O)c1`, for which the growth inhibition in test [1] was -22.6% (inactive) and -9.2% (inactive); in test [2], -40.5% (inactive) and -8.4% (inactive); in test [3], -1.2% (inactive) and -9.2% (inactive); in test [4], -14.1% (inactive) and 13% (inactive); in test [5], -2.05% (inactive) and 0% (inactive); in test [6], 0.4% (inactive) and 2.45% (inactive).

Take `Nc1ncnc2c1ncn2C1(CO)OC(CO)C(O)C1O` (stereo unspecified): the growth inhibition in test [1] was 13.7% (inactive) and 3.2% (inactive); in test [2] it was -9.1% (inactive) and -6.15% (inactive); in test [3] it was -13.9% (inactive) and -0.2% (inactive); in test [4], -0.65% (inactive) and -23.2% (inactive); in test [5], 5% (inactive) and 19.4% (inactive); in test [6], 11.2% (inactive) and -1.25% (inactive).

As for `COc1ccc(/C=C\c2cc(OC)c(OC)c(OC)c2)cc1OC(=O)C(N)CCC(=O)O` (stereo unspecified), the growth inhibition in test [1] is -5.3% (inactive) and 8.35% (inactive); in test [2], -18.3% (inactive) and -10.8% (inactive); in test [3] it was -0.6% (inactive) and -3.85% (inactive); in test [4], 21.9% (inactive) and 6.7% (inactive); in test [5], -19.6% (inactive) and 34% (inactive); in test [6], 79.2% (active) and 3.3% (inactive).

For `c1ccc([P+](Cc2ccccc2C[P+](c2ccccc2)(c2ccccc2)c2ccccc2)(c2ccccc2)c2ccccc2)cc1`, the growth inhibition is -15% (inactive) and 20.1% (inactive) in test [1]; -20.9% (inactive) and 6.8% (inactive) in test [2]; -5.3% (inactive) and 7.25% (inactive) in test [3]; -8.25% (inactive) and 14.8% (inactive) in test [4]; 1.6% (inactive) and 7.8% (inactive) in test [5]; -50% (inactive) and 12.3% (inactive) in test [6].

On to `CC(=O)OCC(OC(C)=O)C(OC(C)=O)C(OC(C)=O)C(C=NN(C(C)=O)S(=O)(=O)c1ccc(/C=C2\NC(=O)N(C)C2=O)cc1)OC(C)=O` (stereo unspecified), for which the growth inhibition in test [1] was 10.8% (inactive) and 20.4% (inactive); in test [2], 5.25% (inactive) and -9.85% (inactive); in test [3] it was 19.9% (inactive) and 15.7% (inactive); in test [4], 12.8% (inactive) and 33.5% (inactive); in test [5] it was 12.7% (inactive) and 12.6% (inactive); in test [6] it was 22.8% (inactive) and 12.1% (inactive).

As to `Cc1ccc(C(C)CCCO)cc1` (stereo unspecified), the growth inhibition was -11.6% (inactive) and 6.8% (inactive) in test [1]; -15.4% (inactive) and -21.8% (inactive) in test [2]; -16.8% (inactive) and -6.55% (inactive) in test [3]; -6.55% (inactive) and -2.3% (inactive) in test [4]; -22.2% (inactive) and -6.35% (inactive) in test [5]; -23.9% (inactive) and -25.9% (inactive) in test [6].

With `OCC(O)C(O)C(O)C(O)[C@@H](O)c1nc2ccccc2[nH]1` (stereo partly specified), the growth inhibition in test [1] was -5.1% (inactive) and -12.2% (inactive); in test [2], 3% (inactive) and -0.15% (inactive); in test [3], -2.75% (inactive) and -4.4% (inactive); in test [4], -34.5% (inactive) and -16.2% (inactive); in test [5] it was 2.8% (inactive) and 21.2% (inactive); in test [6], -3.8% (inactive) and 12.2% (inactive).

Take `Cc1ccc(S(=O)(=O)NC(CCC(=O)O)C(=O)O)cc1` (stereo unspecified): the growth inhibition in test [1] is -11.2% (inactive) and -4.6% (inactive); in test [2], -22.7% (inactive) and 7.2% (inactive); in test [3] it was 0.15% (inactive) and 0.2% (inactive); in test [4], -6.75% (inactive) and -12.2% (inactive); in test [5] it was 21.1% (inactive) and 6.9% (inactive); in test [6], -12.4% (inactive) and 9.75% (inactive).

As for `CC1(C)Cc2[nH]c3ccccc3c2C(C)(C)N1`, the growth inhibition in test [1] was -35% (inactive) and 6.55% (inactive); in test [2], -16.4% (inactive) and 23.3% (inactive); in test [3], -6.35% (inactive) and 14.5% (inactive); in test [4], -64% (inactive) and -6.15% (inactive); in test [5], -4.5% (inactive) and 12.5% (inactive); in test [6], 3.8% (inactive) and 10.5% (inactive).
